TDP1 cell noCPT – qHTS for Inhibitors of human tyrosyl-DNA phosphodiesterase 1 (TDP1): qHTS in cells in absence of CPT; DT40 Tdp1-/- hTDP1 cells, no CPT, ATP luminescence, 48 h; Potency, µM (series often up to 46.2 µM), usual class: inhibitors; 15% of 420,000 active; AID 686978, 2013; also: nearly all actives have a fitted effect of over 55% in size
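A cellular qHTS used chicken DT40 cells lacking endogenous Tdp1 but carrying stably transfected human TDP1. Compounds were applied without camptothecin, and cell growth kinetics were judged by ATP-dependent luminescence after ≥48 hr.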
HT1080NT lethal – kills 2HG-producing HT-1080-NT fibrosarcoma cells; 1.6% of 360,000 active; HT-1080-NT fibrosarcoma viability, CellTiter-Glo ATP luminescence, 48 h; Potency, µM (highest dose often 46.1 µM), actives largely listed as cytotoxic;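 also: NT is the 2HG producing partner of a matched IDH1 knockdown line; nearly all actives have a fitted effect of over 55% in size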
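Luminescent CellTiter-Glo readout after 48 hours of compound exposure at 37 degrees C defined viability of HT-1080-NT cells. Activity was normalized to DMSO wells and cell-free media wells; concentration-response curves were fitted and assigned curve classes.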
HT1080 IDH1KD tx – HT-1080 IDH1 knockdown cell toxicity (counter line); HT-1080 IDH1 knockdown viability, ATP luminescence, 48 h; Potency, µM (highest dose often 46.1 µM), most hits filed as cytotoxic; 2% of 360,000 active; AID 686971
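Knockdown cells (IDH1KD HT-1080) received compounds 2 h after plating at 750 cells/well and were kept 48 h at 37 °C in 5% FBS RPMI. A CellTiter-Glo luminescence read gave % activity for curve fitting.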
DT40 TDP1 CPT – DT40-hTDP1 cell growth loss with CPT. chicken DT40 Tdp1-/-;hTDP1 cells + 20 nM CPT, ATP luminescence, 48 h. Potency, µM (titrated, usually from 46.2 µM), actives largely listed as inhibitors. 12% of 420,000 active; also: nearly all actives have a fitted effect of over 55% in size
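Chicken DT40 Tdp1-/- cells stably complemented with human TDP1 were seeded at 400 cells/well in medium containing 20 nM camptothecin, exposed to pin-transferred compounds, and grown at 37 °C for at least 48 hr. Viability was read as ATP luminescence.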
IL1B secr inh – blocks inflammasome-driven IL-1 beta release | AID 743279 | THP-1 LPS/ATP IL-1B secretion, AlphaLISA, 16 h; active compounds read low | activity change, % at 57.5 µM | 4.7% of 360,000 active; in the data active = activity change below about -50%; inconclusive = mostly about -30% to -49%
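Secreted IL-1B measured by AlphaLISA bead assay after 16 h compound exposure of THP-1 cells; compounds (final up to 57.5 uM) added 1 h before LPS (250 ng/mL) and ATP (1.25 mM) stimulation; lower signal means less secretion.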
Each line names hits and unclear results; the compound was inactive in the other large screens. The list is not random: actives were taken first. Their share in the collection is about 19%. Unless noted, calls follow the shape of the dose curve; as a rule, active = well fitted curve in the direction sought with a large enough effect; inconclusive = small, poorly fitted or top-dose-only effect, or another doubt; inactive = no such curve, though single readings can be large; an effect the other way counts as inactive or inconclusive.

O=C(NC1CCCCC1)C(c1ccccc1)N(C(=O)c1cccs1)c1ccc2c(c1)OCO2 (stereo not given)	TDP1 cell noCPT inconclusive, DT40 TDP1 CPT inconclusive
CCOC(=O)/C=c1\s/c(=C\c2ccc(-c3ccccc3)cc2)c(=O)n1CC(=O)NCc1ccc2c(c1)OCO2	TDP1 cell noCPT 9.2µM, DT40 TDP1 CPT 9.2µM
COc1ccc(-c2c(C(C)=O)c(C)nc3sc4c(=N)n(N)cnc4c23)cc1	TDP1 cell noCPT inconclusive, DT40 TDP1 CPT 26µM
O=C(C1CCN(S(=O)(=O)c2ccc(Br)s2)CC1)N1CCCCC1	TDP1 cell noCPT 21µM, DT40 TDP1 CPT inconclusive
COc1ccc(-c2ccc(CCC(=O)O)o2)cc1	TDP1 cell noCPT inconclusive, HT1080NT lethal inconclusive, HT1080 IDH1KD tx inconclusive, DT40 TDP1 CPT 20.6µM, IL1B secr inh inconclusive
CN(C)c1oc(-c2ccccc2Cl)nc1P(=O)(c1ccccc1)c1ccccc1	TDP1 cell noCPT inconclusive, DT40 TDP1 CPT inconclusive, IL1B secr inh -62
CC(C)(C)c1cc(C(F)(F)F)n2ncc(-c3ccccc3)c2n1	TDP1 cell noCPT inconclusive
CC(=O)NCCc1nc2ccccc2n1Cc1cc(C)ccc1C	TDP1 cell noCPT inconclusive, DT40 TDP1 CPT inconclusive
CC(C)CC[n+]1ccccc1/C=C/c1ccc(N(C)C)cc1	TDP1 cell noCPT 0.026µM, HT1080NT lethal inconclusive, HT1080 IDH1KD tx 23µM, DT40 TDP1 CPT 0.018µM, IL1B secr inh -95
Cc1ccc(Cl)c(OC(=O)Cn2cnc3c2c(=O)n(C)c(=O)n3C)c1	none
CCOc1cc(N2CCOCC2)c(OCC)cc1NC(=O)CCS(=O)(=O)c1ccc(Cl)cc1	TDP1 cell noCPT 1.8µM, DT40 TDP1 CPT 4.1µM
O=C1c2cc(O)c(O)cc2S(=O)(=O)C1c1ccccc1 (stereo not given)	none
CNC(=O)c1c(NC(=O)c2ccco2)sc2c1CCCC2	IL1B secr inh -81
Cc1ccccc1C(=O)OCc1cc(=O)n2nc(C3CC3)sc2n1	none (no result: HT1080NT lethal, HT1080 IDH1KD tx, IL1B secr inh)
COc1ccc(NC(=O)CC2C(=O)N(C)C(=S)N2Cc2cccs2)cc1 (stereo not given)	none
CC(C)(C)OC(=O)N1CCC(c2cc(=O)n3[nH]c(-c4ccc(Cl)cc4)cc3n2)CC1	TDP1 cell noCPT 23µM, DT40 TDP1 CPT 21µM
COc1ccc(C=C2SC(=O)NC2=O)cc1OC	TDP1 cell noCPT 16µM, DT40 TDP1 CPT inconclusive
CCOc1ccccc1NC(=O)Nc1ccc2c(c1)CCC2	none
CCNC(=O)C1(C)CCCN(Cc2cccc3ccccc23)C1 (stereo not given)	TDP1 cell noCPT inconclusive, DT40 TDP1 CPT inconclusive
COc1ccccc1C(=O)NC(=S)Nc1ccc(NC(=O)c2cccs2)cc1	none
C#Cc1ccc([C@@H]2C=C(C(=O)N3CCN(Cc4ccccc4)CC3)O[C@H](OCC)[C@H]2CCCO)cc1	TDP1 cell noCPT 23µM, DT40 TDP1 CPT inconclusive
Cc1ccc2nc(SCC(=O)Nc3cc([N+](=O)[O-])ccc3F)[nH]c2c1	TDP1 cell noCPT inconclusive, DT40 TDP1 CPT 18µM
CC1(C(=O)NCc2ccco2)Cc2c(-c3cccc(C(N)=O)c3)ccnc2O1 (stereo not given)	TDP1 cell noCPT 5.8µM, HT1080NT lethal inconclusive, HT1080 IDH1KD tx inconclusive, DT40 TDP1 CPT 4.1µM, IL1B secr inh -57
O=C(CCCCn1c(=O)[nH]c2ccccc2c1=O)NC1CCN(Cc2ccccc2)CC1	none
O=C(c1sc2cc(F)ccc2c1Cl)N1CCN(c2cccc(Cl)c2)CC1	TDP1 cell noCPT inconclusive, DT40 TDP1 CPT inconclusive
O=C(NCC1CCCCC1)c1cc2ccccc2cc1O	TDP1 cell noCPT inconclusive, HT1080NT lethal inconclusive, HT1080 IDH1KD tx inconclusive, DT40 TDP1 CPT 20.6µM, IL1B secr inh -87.9
COc1ccc(C2CCCN2C(=O)Nc2ccc(Cl)cc2)cc1OC (stereo not given)	TDP1 cell noCPT inconclusive, DT40 TDP1 CPT inconclusive
Cn1cc(C2NC(=O)c3ccccc3N2)c2ccccc21 (stereo not given)	TDP1 cell noCPT 1.6µM, HT1080NT lethal 4.6µM, HT1080 IDH1KD tx 8.2µM, DT40 TDP1 CPT 1.2µM
O=C1CC(N(C(=O)c2ccco2)c2cccc(Cl)c2)C(=O)N1c1cccc(Cl)c1 (stereo not given)	none
O=C(c1cn(-c2ccccc2)nc1-c1ccc(F)cc1)N1CCCCC1	none
O=C(Nc1cccc(NC(=O)c2cccs2)c1)c1ccc2c(c1)OCCO2	TDP1 cell noCPT inconclusive, DT40 TDP1 CPT inconclusive
COC(=O)c1ccc(N/C=C/C(=O)c2ccc(OC)c(OC)c2)cc1	none
COC(=O)c1ccc2nc(-c3cccc(Br)c3)c(Cc3ccsc3)n2c1	TDP1 cell noCPT inconclusive, DT40 TDP1 CPT inconclusive
Cc1ccc(S(=O)(=O)N2CCN(c3nc(-c4cnccn4)nc4ccccc34)CC2)cc1	TDP1 cell noCPT 18µM, DT40 TDP1 CPT inconclusive (no result: IL1B secr inh)
COc1ccc(/C=C(\NC(=O)c2cccs2)C(=O)NC(C)(C)C)cc1OC	none
CCOC(=O)c1ccccc1NC(=O)c1nn(C)c2c1COc1ccccc1-2	none (no result: HT1080NT lethal, HT1080 IDH1KD tx, IL1B secr inh)
CN(CC(=O)Nc1ccc(Cl)c(Cl)c1)C(=O)CC1OC(=O)c2ccccc21 (stereo not given)	TDP1 cell noCPT inconclusive
CCOC(=O)c1cnc(Nc2nc3ccccc3o2)nc1C	TDP1 cell noCPT 3.2µM, HT1080NT lethal 2.8µM, HT1080 IDH1KD tx 3.5µM, DT40 TDP1 CPT 3.2µM
CSc1ncccc1C(=O)OCC(=O)NC(C)CCc1ccccc1 (stereo not given)	none
O=c1cc(-c2ccccc2)oc2ccc(Cl)cc12	HT1080 IDH1KD tx inconclusive
CCN(C(=O)CCc1nnc2ccc(NCc3ccco3)nn12)c1ccccc1	none
COc1ccc2nc(NC(=O)CNS(=O)(=O)c3cccs3)sc2c1	none
c1ccc(CNc2nc(NCC3CC3)nc3cc(-c4ccccc4)sc23)cc1	TDP1 cell noCPT 10.3µM, HT1080NT lethal 23.1µM, HT1080 IDH1KD tx inconclusive, DT40 TDP1 CPT 9.2µM, IL1B secr inh -115.5
COc1cc(N2C(=O)C=CC2=O)c(OC)cc1Cl	TDP1 cell noCPT 1.3µM, HT1080NT lethal 18µM, HT1080 IDH1KD tx inconclusive, DT40 TDP1 CPT 1.8µM, IL1B secr inh inconclusive
COc1cc2c(C(=O)N(C)c3cccc(C(F)(F)F)c3)cn(CC(C)C)c(=O)c2cc1OC	TDP1 cell noCPT 18µM, DT40 TDP1 CPT 13µM (no result: HT1080NT lethal, HT1080 IDH1KD tx, IL1B secr inh)
COc1ccc(N/C=C/C(=O)c2cc(OC)c(OC)c(OC)c2)cc1	TDP1 cell noCPT 1µM, HT1080NT lethal 1.2µM, HT1080 IDH1KD tx 1.3µM, DT40 TDP1 CPT 1µM

Screens from PubChem.
